IL-1B inflam inh = qHTS for Inhibitors of Inflammasome Signaling: IL-1-beta AlphaLISA Primary Screen | activity change, % at 57.5 µM | actives 4.7% (n = 360,000) | THP-1 LPS/ATP IL-1B secretion, AlphaLISA, 16 h; active compounds read low | AID 743279, 2014; in the data active = activity change below about -50%; inconclusive = mostly about -30% to -49%
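THP-1 cells pretreated 1 hr with compounds (up to 57.5 uM final), then stimulated with LPS (250 ng/mL final) plus ATP (1.25 mM final); secreted IL-1B measured by AlphaLISA after 16 hr, decreased signal indicating inhibition.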
HT1080NT lethal = qHTS for induction of synthetic lethality in tumor cells producing 2HG: qHTS for the HT-1080-NT fibrosarcoma cell line; HT-1080-NT fibrosarcoma viability, CellTiter-Glo ATP luminescence, 48 h; Potency, µM (highest dose often 46.1 µM), without a hit: at the top dose activity, negative = less viability, actives largely listed as cytotoxic; actives 1.6% (n = 360,000); AID 686970, 2013;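 note: NT is the 2HG producing partner of a matched IDH1 knockdown line; potency is the fitted concentration of half-maximal effect; 0% = DMSO-treated cells and -100% = media-only wells without cells; nearly all actives have a fitted effect of over 55% in size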
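Compounds were tested in concentration-response format on HT-1080-NT cells for 48 hours at 37 degrees C. Cell viability came from CellTiter-Glo luminescence; curves were classified by r2, response magnitude and activity.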
TDP1 cell noCPT = qHTS for Inhibitors of human tyrosyl-DNA phosphodiesterase 1 (TDP1): qHTS in cells in absence of CPT | DT40 Tdp1-/- hTDP1 cells, no CPT, ATP luminescence, 48 h | Potency, µM (doses to about 46.2 µM), inactives show at the highest dose activity change, negative = growth inhibition, most hits filed as inhibitors | actives 15% (n = 420,000); note: potency is the fitted concentration of half-maximal effect; nearly all actives have a fitted effect of over 55% in size
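DT40 Tdp1-/-;hTDP1 cells, no CPT (DMSO vehicle only), 400 cells/well; compounds pin-transferred; ≥48 hr, 37 °C; CellTiter-Glo 30 min RT dark, luminescence read.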
HT1080 IDH1KD tx = qHTS for induction of synthetic lethality in tumor cells producing 2HG: qHTS for the HT-1080-IDH1KD cell line; HT-1080 IDH1 knockdown viability, ATP luminescence, 48 h; Potency, µM (doses to about 46.1 µM), without a hit: top-dose activity, negative = toxicity, most hits filed as cytotoxic; actives 2% (n = 360,000); AID 686971, 2013;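 note: potency is the fitted concentration of half-maximal effect; 0% = DMSO wells and -100% = cell-free medium wells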
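% activity derives from luminescence (CellTiter-Glo), normalised to DMSO and no-cell wells. HT-1080-IDH1KD cells, 750/well, had 48 h compound exposure at 37 °C.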
TDP1 cell CPT = qHTS for Inhibitors of human tyrosyl-DNA phosphodiesterase 1 (TDP1): qHTS in cells in presence of CPT | chicken DT40 Tdp1-/-;hTDP1 cells + 20 nM CPT, ATP luminescence, 48 h | actives 12% (n = 420,000) | Potency, µM (highest dose often 46.2 µM), without a hit: at the highest dose activity change, negative = growth inhibition, most hits filed as inhibitors; note: potency is the fitted concentration of half-maximal effect; nearly all actives have a fitted effect of over 55% in size
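Chicken DT40 Tdp1-/- cells complemented with human TDP1, 400 cells/well, exposed to compounds plus 20 nM camptothecin for at least 48 h at 37 C; viability read as ATP content by CellTiter-Glo luminescence.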
Starred values were filed as active, the others as inactive; ? = inconclusive; . = no result shown; ! = repeats disagree; [ ] = remark or other dose. A selection: hits, their analogues and other compounds. The true share with any hit is near 19%. Unless noted, calls come from the whole dose curve; as a rule, active = well fitted curve in the direction sought with a large enough effect; inconclusive = small, poorly fitted or top-dose-only effect, or another doubt; inactive = no such curve, though single readings can be large; an effect the other way counts as inactive or inconclusive. Unless noted, % is set by controls: 0 for no effect and ±100 for the full control effect.

SMILES	IL-1B inflam inh	HT1080NT lethal	TDP1 cell noCPT	HT1080 IDH1KD tx	TDP1 cell CPT
COc1cccc(N2CCN(C(=O)C3CCN(S(=O)(=O)c4cccs4)CC3)CC2)c1	18	-18%	13µM*	-6%	?
CCN(CC)C(=O)CSc1nc2ccc(NC(=O)CSc3nnc(N)s3)cc2s1	-13	1%	?	-1%	?
C/C=C/C(=O)OCC(=O)Nc1ccccc1Br	-7	1%	4%	-14%	1%
COC(=O)C(/C=N/O)NC(=O)c1ccccc1 (stereo not drawn)	-12	24%	-12%	30%	-12%
CCC[N+](C)(C)c1ccc(/C=C/c2ccncc2)cc1	.	.	0.35µM*	.	0.35µM*
COc1ccc(CNC(=O)Cc2ccc(NC(=O)C3=C(C)OCCS3)cc2)cc1	49	?	2.1µM*	5.8µM*	2.3µM*
O=C(C1CCN(S(=O)(=O)c2cccs2)CC1)N1CCCCC1	33	0%	0%	-4%	-3%
CC(=O)c1c(C)[nH]c(C(=O)Nc2cccc(C(F)(F)F)c2)c1C	-73*	?	21µM*	?	?
CCCOc1ccc(C(=O)N2CCC(c3nc4ccccc4s3)CC2)cc1	.	.	?	.	-11%
O=C(Cc1ccc(S(=O)(=O)N2CCOCC2)s1)Nc1ccc2c(c1)CCC2	?	-2%	?	-26%	-20%
COc1ccc(Cl)cc1NC(=O)N1CCN(c2ccccc2OC)CC1	-4	-5%	?	-13%	?
COc1c2c(c(OC)c3c1c(=O)c1ccccc1n3C)OCO2	13	12%	-23%	-4%	-19%
Cc1ccccc1N(C=O)c1ccccc1C	20	-10%	-25%	-10%	-6%
O=C(N/N=C/c1ccccn1)c1ccccc1	73	-3%	18µM*	-23%	?
CNC(=O)C[C@H]1C(=O)N(CCc2ccccc2)C[C@@H]1Cc1ccccc1	2	8%	?	7%	-6%
O=C(Cn1ncc2c3ccccc3n(Cc3cccc(Cl)c3)c2c1=O)NC1CCCCCC1	.	.	6.5µM*	.	8.2µM*
COc1ccc(NC(=O)C(=O)N2N=C(C(C)C)CC2(O)C(F)(F)F)cc1 (stereo not drawn)	-12	?	5µM*	8.9µM*	5.8µM*
COC(=O)c1ccccc1COc1cccn2c(N(C)CC3CC3)c(C)nc12	-13	?	18µM*	?	?
OC(CN1CCN(c2ccccn2)CC1)Cn1c2ccccc2c2ccccc21 (stereo not drawn)	-5	-30%	8.2µM*	?	15µM*
O=C(NCC(c1ccco1)N1CCCCC1)c1cc2c(s1)CCCC2 (stereo not drawn)	16	2%	16µM*	19%	18µM*
c1ccc2c(c1)c1c(c3ccccc32)CN2CCCC2C1 (stereo not drawn)	-97*	?	8.2µM*	23µM*	5.2µM*
COc1ccc(/C=N/Nc2nc(Nc3ccccc3)nc(N3CCCC3)n2)cc1	-10	-7%	?	7%	?
C/C(=N\Nc1ccc(S(=O)(=O)N2CCCCC2)cn1)c1ccc(O)cc1	0	-7%	15µM*	-12%	?
O=C(NNC(=S)NC(=O)c1ccccc1[N+](=O)[O-])c1ccc(Cl)cc1Cl	21	-18%	?	-7%	?
COc1ccc(-c2nc(NC(=O)C3CC(=O)N(c4ccc5c(c4)OCCO5)C3)sc2C)cc1 (stereo not drawn)	17	?	6.3µM*	?	6.3µM*
SMILES	IL-1B inflam inh	HT1080NT lethal	TDP1 cell noCPT	HT1080 IDH1KD tx	TDP1 cell CPT
C/C(=N\NC(=O)C(O)(c1ccccc1)c1ccccc1)c1ccc(NC(=O)CCCC(=O)O)cc1	25	2%	26%	-1%	-5%
COc1ccc(CCN2C(=O)N(c3ccc(OC)cc3)C(=O)C2CC(=O)Nc2ccccc2)cc1 (stereo not drawn)	-10	1%	?	1%	0%
COc1ccc(C(=O)N/C(=C/c2cccnc2)C(=O)N2CCCCCC2)cc1OC	18	0%	4%	-2%	-10%
Fc1ccc(N2CCN(c3cnc4ccccc4n3)CC2)cc1	0	-2%	-14%	-1%	?
CCOc1ccc(S(=O)(=O)N2c3ccccc3CC2C)cc1 (stereo not drawn)	36	3.2µM*	0.92µM*	?	0.65µM*
CCOC(=O)c1sc(N2C(=O)c3oc4ccc(F)cc4c(=O)c3C2c2ccc(C)cc2)nc1C (stereo not drawn)	.	.	-5%	.	4%
O=C(c1cccc(F)c1)N1CCC2(CCCN(Cc3cc(C(F)(F)F)cc(C(F)(F)F)c3)C2)CC1	.	.	?	.	-11%
C#CCSC1=C(C#N)C(c2cccs2)C(C(=O)OCC)=C(C)N1 (stereo not drawn)	-1	9%	?	-11%	?
Cc1cc(Cl)ccc1OCC(=O)Nc1ccncc1	?	?	5.8µM*	-11%	?
CN/N=C(\Cc1nc2ccccc2[nH]1)c1ccc([N+](=O)[O-])cc1	?	-8%	?	-13%	?
Cc1cc(/C=C(\C#N)C(=O)Nc2ccccc2)c(C)n1-c1cccnc1	-76*	5%	?	8%	?
O=C(c1cccs1)N1CCN(C(=O)c2cccs2)C1=S	-95*	?	5.8µM*	21µM*	5.8µM*
COc1ccccc1NC(=O)C1=C(C)Nc2nc3ccccc3n2C1c1cccc(OC)c1OC (stereo not drawn)	.	.	?	.	16µM*
O=C(CCSCc1ccccc1Cl)NCCc1ccccc1	.	.	-3%	.	0%
O=C(CN1C(=O)NC2(CCc3ccccc32)C1=O)c1ccc(Br)cc1 (stereo not drawn)	-59*	-2%	-26%	0%	?
COC(=O)c1c(C)[nH]c(C)c1C(=O)c1ccccc1Cc1ccccc1	8	-4%	7.3µM*	-12%	40µM*
COc1cccc(OCc2nc3ncc(Br)cc3[nH]2)c1	60	2.2µM*	2.9µM*	?	4.1µM*
Cc1occc1C(=O)N(C)Cc1nc(-c2ccc(Cl)cc2)no1	32	-2%	21µM*	-11%	26µM*

Bioassay records: PubChem, National Center for Advancing Translational Sciences (NCATS)
